# Compound activity: PubChem, National Center for Advancing Translational Sciences (NCATS)
# Hits are enriched below; roughly 18% of the tested compounds scored in any of these assays.
# HepG2 tox: HepG2 cytotoxicity, counter-screen for TGF-b inhibitors; HepG2 CAGA-GFP viability, ATP luminescence, 18 h; Potency, µM (doses to about 46.1 µM), for the others: at the top dose activity change, negative = cytotoxicity, usual class: cytotoxic; actives 0.76% (n = 410,000); also: potency is read from the fitted curve at half-maximal effect
#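 CellTiter-Glo luminescence gave cytotoxicity after 18 hours at 37 degrees C. The cells were HepG2 CAGA-GFP in 1% FBS DMEM, stimulated with 500 pg/mL TGF-beta after compound addition. %Activity was normalised to no-cell wells (complete cell-killing) and DMSO (no toxicity), and curves were fitted and classified.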
# IL-1B inflam inh: blocks inflammasome-driven IL-1 beta release | AID 743279 | activity change, % at 57.5 µM | THP-1 LPS/ATP IL-1B secretion, AlphaLISA, 16 h; active compounds read low | actives 4.7% (n = 360,000); in the data active = activity change below about -50%; inconclusive = mostly about -30% to -49%; also: % is scaled to controls: 0 for no effect and ±100 for the full control effect
#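 THP-1 cells pretreated 1 hr with compounds (up to 57.5 uM final), then stimulated with LPS (250 ng/mL final) plus ATP (1.25 mM final); secreted IL-1B measured by AlphaLISA after 16 hr, decreased signal indicating inhibition.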
# TDP1 cell CPT: growth inhibition of DT40 Tdp1-/-;hTDP1 cells with camptothecin (screen for TDP1 inhibitors); Potency, µM (highest dose often 46.2 µM), without a hit: at the top dose activity change, negative = growth inhibition, hits mostly inhibitors; chicken DT40 Tdp1-/-;hTDP1 cells + 20 nM CPT, ATP luminescence, 48 h; AID 686979; actives 12% (n = 420,000); also: potency is read from the fitted curve at half-maximal effect; % is scaled to controls: 0 for no effect and ±100 for the full control effect; nearly all actives have a fitted effect of over 55% in size
#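 Cell growth measured by CellTiter-Glo luminescence after a minimum 48 h, 37 C compound exposure with 20 nM CPT in Tdp1-knockout DT40 cells stably expressing hTDP1, seeded 400/well; qHTS titration format.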
# DT40 TDP1 no CPT: qHTS for Inhibitors of human tyrosyl-DNA phosphodiesterase 1 (TDP1): qHTS in cells in absence of CPT. AID 686978, 2013. Potency, µM (doses to about 46.2 µM), without a hit: at the top dose activity change, negative = growth inhibition, most hits filed as inhibitors. actives 15% (n = 420,000). DT40 Tdp1-/- hTDP1 cells, no CPT, ATP luminescence, 48 h; also: potency is read from the fitted curve at half-maximal effect; % is scaled to controls: 0 for no effect and ±100 for the full control effect; nearly all actives have a fitted effect of over 55% in size
#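 Seeded 400 DT40-hTDP1 cells/well (vehicle DMSO, no 20 nM CPT); pinned compounds; ≥48 hr at 37 °C; CellTiter-Glo luminescence as viability measure.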
# TDP1 inh: blocks human tyrosyl-DNA phosphodiesterase 1; Q9NUW8; actives 0.28% (n = 350,000); recombinant TDP1, AlphaScreen DNA substrate cleavage; Potency, µM (highest dose often 130 µM), for inactives: at the highest dose activity change, negative = inhibition, most hits filed as inhibitors; also: potency is read from the fitted curve at half-maximal effect; % is scaled to controls: 0 for no effect and ±100 for the full control effect; nearly all actives have a fitted effect of over 40% in size
# Target sequence (Q9NUW8 whole entry, looked up): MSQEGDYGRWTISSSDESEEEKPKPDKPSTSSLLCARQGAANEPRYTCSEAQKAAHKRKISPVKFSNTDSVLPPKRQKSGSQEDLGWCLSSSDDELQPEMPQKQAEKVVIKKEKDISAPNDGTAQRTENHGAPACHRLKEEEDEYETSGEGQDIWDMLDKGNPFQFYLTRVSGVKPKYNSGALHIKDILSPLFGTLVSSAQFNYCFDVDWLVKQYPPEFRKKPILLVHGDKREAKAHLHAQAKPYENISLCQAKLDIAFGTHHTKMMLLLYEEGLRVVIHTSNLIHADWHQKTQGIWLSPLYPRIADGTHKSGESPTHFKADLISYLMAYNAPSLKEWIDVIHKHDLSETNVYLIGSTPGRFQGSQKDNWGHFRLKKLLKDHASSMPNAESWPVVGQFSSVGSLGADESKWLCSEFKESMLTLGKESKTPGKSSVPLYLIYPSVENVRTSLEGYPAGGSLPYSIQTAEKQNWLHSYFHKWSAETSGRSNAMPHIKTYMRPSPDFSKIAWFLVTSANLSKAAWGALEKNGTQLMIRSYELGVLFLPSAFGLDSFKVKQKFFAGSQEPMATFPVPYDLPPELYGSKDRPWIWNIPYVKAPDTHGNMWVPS
#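 Recombinant human Tdp1 (E. coli-expressed, 1 nM final) preincubated with compounds 15 min at room temperature, then 5'-biotin/3'-phosphotyrosine-FITC DNA substrate (15 nM final) added for 5 min. AlphaScreen beads (10 ug/ml final) added 10 min; cleavage lowers signal.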
# TGFb SMAD3 inh: blocks TGF-b signaling; HepG2 CAGA-GFP TGF-b/SMAD3 reporter, GFP fluorescence, 18 h; TGF-beta stimulated, 500 pg/mL final; actives 1.2% (n = 410,000); Potency, µM (highest dose often 46.1 µM), for the others: top-dose activity, negative = inhibition, actives largely listed as inhibitors; also: potency is read from the fitted curve at half-maximal effect; % is scaled to controls: 0 for no effect and ±100 for the full control effect; nearly all actives have a fitted effect of over 65% in size
#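 HEPG2 CAGA-GFP cells (1000/well, DMEM with 1% FBS) were pre-incubated 2 h at 37 degrees C, given compound by pin tool, then stimulated with TGF-beta at 500 pg/mL final for 18 h before per-cell GFP fluorescence imaging.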
# An asterisk follows results filed as active; i = inactive; ? = inconclusive; nt = no result given; [ ] = another dose, or the depositor's remark. Unless noted, calls follow the shape of the dose curve; as a rule, active = well fitted curve in the direction sought with a large enough effect; inconclusive = small, poorly fitted or top-dose-only effect, or another doubt; inactive = no such curve, though single readings can be large; an effect the other way counts as inactive or inconclusive.
SMILES,HepG2 tox,IL-1B inflam inh,TDP1 cell CPT,DT40 TDP1 no CPT,TDP1 inh,TGFb SMAD3 inh
Cc1ccc(O/C=C2/Nn3c(nnc3-c3cc(-c4ccccc4)n[nH]3)S2)cc1,1.5%,nt,7.08µM*,15.8µM*,1.7%,7.1%
CNC(=O)CN(c1ccc(Oc2ccccc2)cc1)S(=O)(=O)c1ccc(C)cc1,1.3%,2.0,-1.1%,-3.9%,3.0%,-26.3%
Nc1nonc1-n1nnc(C(=O)N/N=C/c2cccnc2)c1CSC1=NCCS1,-1.7%,nt,-4.4%,?,7.5%,?
COc1ccc(/C=N/N2C(C)CCCC2C)cc1O (centres undefined),-18.0%,44.7,8.5%,7.0%,nt,-5.4%
CN(C)CCCNc1nc2cc(-c3ccn[nH]3)sc2c(=O)n1C,-63.5%,23.9,-1.3%,-19.8%,nt,?
COc1ccc(-c2cc(N3CCCC3)n3ncnc3n2)cc1,-22.7%,?,?,?,4.5%,1.9%
COC(=O)c1ccc(NC(=O)CN2C(=O)CC(c3ccccc3)Sc3ccccc32)cc1 (centres undefined),1.1%,nt,nt,nt,2.9%,13.6%
COc1cccc(N2CCN(C(=O)c3cc4c(=O)oc5ccc(C)cc5c4s3)CC2)c1,1.4%,nt,?,?,8.1%,-7.6%
CCc1sc(C(=O)Nc2cc(S(=O)(=O)N3CCOCC3)ccc2OC)cc1C,-9.9%,-22.0,-0.7%,-17.8%,2.2%,-0.3%
Cc1oc(-c2ccc(Cl)cc2)nc1CS(=O)CC(=O)NCCCN1CCN(Cc2ccccc2)CC1 (centres undefined),-30.6%,-79.5*,14.6µM*,?,6.4%,?
Cc1cc(C)n(-c2nc(Nc3ccccc3C(F)(F)F)nc(-n3nc(C)cc3C)n2)n1,0.5%,-54.1*,16.4µM*,14.6µM*,6.6%,?
Cc1ccc(-n2c(N)c(C(=O)NCc3ccco3)sc2=S)cc1,-28.0%,-58.3*,?,-28.6%,5.4%,6.9%
CC1CCCN(C(=O)C2CCN(S(=O)(=O)c3cccc4nsnc34)CC2)C1 (centres undefined),-3.9%,12.6,7.5%,-0.7%,5.7%,-0.6%
CCc1ccc(NC(=O)CSc2nc3n[nH]c(C)c3c(=N)n2-c2ccccc2C)cc1,15.8µM*,nt,?,?,-6.6%,?
O=C(NC(=S)NCc1nc2ccccc2[nH]1)c1ccccc1F,-5.7%,25.5,23.1µM*,16.4µM*,3.5%,-27.2%
Cc1occc1C(=O)Nc1ccc(S(N)(=O)=O)cc1,-0.5%,-1.9,23.1µM*,?,-4.7%,-5.5%
O=C(Cn1ccc(NC(=O)OCc2ccccc2)nc1=O)NCC1CCCO1 (centres undefined),-3.6%,-10.3,-15.2%,-5.7%,7.3%,14.7%
O=S(=O)(c1cccc(C(F)(F)F)c1)N1CCC(Oc2ccc(-n3cnnn3)cc2)CC1,3.9%,nt,5.8µM*,4.61µM*,4.7%,?
COc1cc(C(=O)N/N=C/c2sc(=O)n(-c3ccccc3)c2Cl)cc(OC)c1OC,-12.0%,-70.9*,?,?,5.4%,?
C[C@@H]1CN([C@H](C)CO)S(=O)(=O)c2ccc(Br)cc2O[C@@H]1CN(C)Cc1ccc(C(=O)O)cc1,1.5%,7.1,-7.0%,-4.0%,nt,-0.1%
O=C(NN=Cc1ccc2c(c1)CCN2)c1cccs1,-32.0%,-1.8,?,14.6µM*,nt,-15.5%
CCc1ccc(OCc2ccc(C(=O)NCc3ccccn3)o2)cc1,-9.5%,-10.6,-9.9%,?,5.3%,2.1%
CN(Cc1ccccc1)Cc1ccccc1,nt,nt,19.3%,-13.8%,-0.2%,nt
